Laboratory results taken from PubChem BioAssay AID1117264 (The Scripps Research Institute Molecular Screening Center, 2014).
Out of some 89,000 compounds screened, about 440 (0.49%) were called active.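 How the source made its calls: active means inhibition above the mean inhibition across all screened compounds plus 3 SD (cut at about 11% in these data); inactive means the rest.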 The list comes from a sample in which actives are over-represented; it also holds similar structures and randomly drawn compounds.

What follows are compounds tested against RNA-editing ligase 1, mitochondrial (Trypanosoma brucei brucei) (UniProt P86926) (assay: T. brucei editing ligase REL1 blockade – biochemical, FRET fluorescence, primary screen (AID 1117264;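 further: 0% = plate median of test wells and 100% = NSC42067 control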)). Conditions: TbREL1 RNA ligation, at 9.66 µM, active compounds read high.
RNA-editing ligase 1, mitochondrial (Trypanosoma brucei brucei), sequence (P86926 whole entry, looked up): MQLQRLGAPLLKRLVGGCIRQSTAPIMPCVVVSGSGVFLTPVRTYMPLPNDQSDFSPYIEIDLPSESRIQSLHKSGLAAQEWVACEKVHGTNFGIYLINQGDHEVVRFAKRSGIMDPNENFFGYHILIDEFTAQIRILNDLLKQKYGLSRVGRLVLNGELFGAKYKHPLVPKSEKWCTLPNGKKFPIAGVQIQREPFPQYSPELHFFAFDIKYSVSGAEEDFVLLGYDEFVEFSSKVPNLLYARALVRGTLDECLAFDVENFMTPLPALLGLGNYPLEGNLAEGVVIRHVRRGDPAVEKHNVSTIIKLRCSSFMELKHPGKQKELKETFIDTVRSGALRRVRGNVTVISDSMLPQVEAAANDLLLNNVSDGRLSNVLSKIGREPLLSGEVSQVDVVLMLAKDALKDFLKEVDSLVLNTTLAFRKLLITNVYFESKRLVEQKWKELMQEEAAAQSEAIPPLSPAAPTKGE

inhibition, inactive:
O=C(NCc1ccccc1)C1c2ccccc2OCC(=O)N1C1CC1 (centres undefined) 4.12%
COc1ccc(NC(=O)C(Br)C(C)C)cc1 (centres undefined) -2.35%
COC(=O)CN1C(=O)[C@H]2[C@@H](/C=C/c3ccccc3)N3C(=O)CN(CC4CC4)C(=O)[C@@]3(Cc3ccccc3)[C@H]2C1=O -1.86%
COc1ccc(N2C(=O)CC(Nc3ccc(F)cc3)C2=O)c([N+](=O)[O-])c1 (centres undefined) -1.86%
CCC(C)NCC(=O)Nc1ccc([N+](=O)[O-])cc1C(=O)Nc1ccccc1F (centres undefined) 1.57%
CCOc1cc2[nH]c(=O)n(Cc3ccc(C(=O)NCCCN4CCCC4=O)cc3)c(=O)c2cc1OCC -3.44%
CC(C)CNC(=O)OCc1cn(Cc2ccc(F)cc2)nn1 -1.2%
O=C(CCNC(=O)Cn1ccc2ccccc2c1=O)NCCC1=CCCCC1 -2.59%
Cc1ccccc1NC(=O)Cn1cc(C(=O)C2CC2)c2ccccc21 2.47%
Cc1cccc(C)c1NC(=O)C(c1cccc(F)c1)N1CCN(C)CC1 (centres undefined) -2.52%
CCCOc1cccc(C(=O)Nc2ccccc2C(=O)N2CCN(C)CC2)c1 0.64%
CN(C)/C(=N\OC(=O)c1ccccc1)c1nonc1N 0.81%
Cc1ccc(-n2c(SCC(=O)Nc3cccc4ccccc34)nnc2-c2ccccn2)cc1 2.33%
COC(=O)C1=C(C)N(c2ccc(Br)cc2)C(=O)/C1=C\c1ccco1 4.92%
CCn1c(=S)sc2c(=O)n(CC(=O)Nc3ccc(OC)cc3)c(C)nc21 -1.47%
CCCCn1nnnc1C(c1ccccc1)N1CCN(c2ccccc2OC)CC1 (centres undefined) 0.09%
CCOc1ccc(-n2cnnn2)cc1S(=O)(=O)N1CCC(C)CC1C (centres undefined) -0.48%
COC(=O)C1=C(C)N(Cc2ccc(F)cc2)C(=S)NC1c1cccc(Cl)c1 (centres undefined) -6.48%
COc1ccc(-c2cc(-c3nnc(SCC(=O)Nc4cccc5ccccc45)n3N)[nH]n2)cc1 -2.51%
O=C(CSc1nc2ccccc2nc1N1CCCCC1)N1CCN(S(=O)(=O)c2cccc([N+](=O)[O-])c2)CC1 -1.26%
COCCCn1c(SCC(=O)Nc2oc(C)c3c(C)n[nH]c(=O)c23)nc2sc3c(c2c1=O)CCC3 -6.64%
Cc1ccnc(NC(=O)c2ccco2)n1 2%
Cn1c(=O)c2c(nc(NCc3ccccc3)n2CC(N)=O)n(C)c1=O -2.6%
CCC(C)C(N=C1NS(=O)(=O)c2ccccc21)C(=O)N1CCC(C)CC1 (centres undefined) -0.06%
CC1CCN(S(=O)(=O)c2ccc3[nH]c(=O)ccc3c2)CC1 2.13%
O=C(CN1CCN(c2ccccn2)CC1)NCc1cccs1 -2.97%
COC(=O)C1CN(CCc2ccccc2)CCS(=O)(=O)N1Cc1cccc(Cl)c1 (centres undefined) 1.04%
COc1ccc(N2C(=O)CC(SC(C)C)C2=O)cc1 (centres undefined) -3.91%
CCOC(=O)[C@H]1[C@H]2COc3ccc(Cl)cc3[C@@H]2N2C(=O)c3cc(C)ccc3NC(=O)[C@@]12C -1.49%
CN(CC(=O)Nc1ccccc1[N+](=O)[O-])Cc1ccc(Br)cc1 1.93%
COc1ccc(NC(=O)CN(C)C(=O)CNC(=O)C2CCCCC2)cc1 -1.04%
Nc1c(Cl)cc(-c2csc(N3CCCC3c3nc4cc(Cl)c(Cl)cc4n3CCOCCO)n2)cc1Cl (centres undefined) -4.69%
O=C(CSc1nc2sc3c(c2c(=O)n1-c1ccccc1)CCCC3)NN=Cc1ccc(OCc2ccccc2)cc1 0.03%
O=C(Nc1cccnc1)c1cccc(S(=O)(=O)N2CCCC2)c1 3.63%
O=C(COC(=O)CNS(=O)(=O)c1ccccc1)NC12CC3CC(CC(C3)C1)C2 -1.46%
C[C@H](NC(=O)c1ccccc1Cl)C(=O)OCC(=O)N1CCN(c2ccccc2)CC1 -4.27%
Cc1ccc2c(c1)nnc1nnc(SCC(=O)O)n12 1.61%
COC(=O)c1ccc2c(c1)S(=O)(=O)NC2C (centres undefined) -0.32%
CC1CCN(C(=O)COC(=O)c2cc(S(=O)(=O)N3CCOCC3)ccc2Cl)CC1 -2.18%
Cc1cccc(NC(=S)NC23CN4CN(CN(C4)C2)C3)c1 -3.73%
O=C(Nc1n[nH]c(C(F)(F)F)n1)c1cccs1 0.59%
O=C1CC(N2CCN(C(c3ccccc3)c3ccccc3)CC2)C(=O)N1 (centres undefined) 4.81%
Cc1ccccc1N1CCN(C(=O)c2cccnc2)CC1 -0.77%
COc1ccccc1NC(=S)N1CCC(NC(=O)C23CC4CC(CC(C4)C2)C3)CC1 -2.86%
O=C(C1CCCN1S(=O)(=O)c1ccccc1)N1CCc2ccccc2C1 (centres undefined) 3.88%
O=C(c1ccc(CN2CCOCC2)cc1)N1CCN(c2ccccc2F)CC1 -3.62%
COc1cc(NC(=O)C2CCCN(S(=O)(=O)c3ccc(C(C)(C)C)cc3)C2)cc(OC)c1 (centres undefined) 5.8%
CC1(C)Cc2c(sc(NC(=O)C(=O)N3CCOCC3)c2C#N)CO1 -1.21%
Cc1c(CCC(=O)N[C@@H](CC(C)C)C(=O)O)c(=O)oc2c(C)c3oc4c(c3cc12)CCCC4 0.56%
Nc1nc(Nc2ccccc2)nc(NCCO)c1[N+](=O)[O-] 7.49%
CC1=C(C(=O)N(C)C)C(c2ccccc2OC(F)F)NC(=O)N1 (centres undefined) -1.25%
COc1ccc(N2CCC(CNC(=S)Nc3c(C)cccc3C)C2)cc1 (centres undefined) -3.26%
CC1CCCCN1C(=O)Cn1c(=O)oc2cc(S(=O)(=O)N3CCCCC3)ccc21 (centres undefined) -1.44%
CCOC(=O)N1CCN(Cc2nc(Cc3cccc(C(F)(F)F)c3)no2)CC1 1.05%
O=c1[nH]c(=O)c2nc3ccccc3nc2[nH]1 -0.15%
CC(C)Cc1nnc(NC(=O)CN2C(=O)NC3(CCCCC3)C2=O)s1 4.69%
Cc1ccc(C(=O)NCC(=O)NCc2cc(=O)n(C)c(=O)n2C)cc1 1.66%
O=C(NC1CCC(O)CC1)c1ccccc1OCc1ccc(F)cc1 (centres undefined) -4.15%
COCC(=O)N(C)[C@H]1C[C@H]2c3cc(Oc4ccccc4C)ccc3CCN2C(=O)[C@H]1[C@H](C)O 1.02%
COc1cc(-c2nnc(NC(=O)C3=COCCO3)o2)cc(OC)c1OC 1.27%
CCCC[C@@H]1CN=C(N)N1CCCC 8.04%
COC(=O)C(C)Oc1ccc2c(c1)O/C(=C\c1cccc(Br)c1)C2=O (centres undefined) 1.78%
CC(=O)c1c(C)oc2ccc(NS(=O)(=O)c3ccc(C(=O)O)cc3)cc12 2.43%
O=S1(=O)CC(N2CCN(CCO)CC2)CN1Cc1cn(Cc2cccc(Cl)c2)nn1 (centres undefined) 0.87%
Cc1ccc(C(=O)Cc2nnc(C)s2)cc1 -0.4%
COc1cc(S(=O)(=O)N2CCN(C(=O)C3CC3)CC2)ccc1NC(C)=O 4.21%
COc1cccc2c1CCC(NC(C)=O)C2=O (centres undefined) 0.33%
CCOC(=O)c1ccc(NC(=S)N2CCCC2)cc1 -1.43%
CCOC(=O)COc1cc(OCC(=O)OCC)c2c(=O)cc(-c3ccccc3)oc2c1 2.07%
COc1ccc(CCNC(=O)CSc2nc3[nH]ncc3c(=O)n2-c2cccc(C(F)(F)F)c2)cc1OC -1.55%
CC(=O)O[C@@]1(C(C)=O)CCC2[C@H]3C=C(C)C4=CC(=O)CC[C@@]4(C)C3CC[C@]21C (some centres undefined) 2.86%
Cc1ccc(NS(=O)(=O)c2ccc(C(C)C)cc2)cc1S(=O)(=O)N1CCOCC1 -0.97%
CC1CN(CC(=O)NC(C)c2ccccc2)CC(C)O1 (centres undefined) 1.72%
Cn1ccnc1SCC(=O)Nc1ccc2c(c1)OCCO2 2.46%
COc1ccccc1NC(=S)N1CCN(C(c2ccccc2)c2ccccc2)CC1 -6.34%
COc1cc(NC(=O)CSC(=S)N2CCCC2)c(OC)cc1Cl 6.87%
COc1ccc(N(Cc2ccc(N(C)C)cc2)C(=O)c2ccc(S(C)(=O)=O)cc2)cc1 -9.41%
CCCn1c(CCNc2nc(-c3ccc(OC)cc3)cs2)nc2ccccc21 1.63%
O=C(Nc1ccc2nccnc2c1)c1ccco1 -2.66%
Cc1ccc(NC(=O)CN(C)C(=O)COC(=O)C(C)(C)Oc2ccc(Cl)cc2)cc1 1.09%
COc1ccc(N2CCN(CCNS(=O)(=O)c3ccc([N+](=O)[O-])cc3)CC2)cc1 -4.76%
Cc1sc2ncn(CC(=O)NCCN(C)C)c(=O)c2c1S(=O)(=O)N1CCC(C)CC1 -1.59%
CC(C#N)OC(=O)c1cccnc1SCC(=O)Nc1ccc2c(c1)OCO2 (centres undefined) -2.63%
CCC1CCCCN1CCCNC(=O)C1CCC(Cn2c(=O)[nH]c3ccccc3c2=O)CC1 (centres undefined) 0.83%
Cc1cc(=O)[nH]c(SCC(=O)Nc2ccc(Cl)cc2C)n1 6.53%
CCOC(=O)C1C(c2ccc(O)cc2)NC(=O)NC1(O)C(F)(F)F (centres undefined) -0.27%
O=C(CSc1nnc(COc2ccccc2)n1Cc1ccco1)c1ccc2ccccc2c1 2.5%
CC(=O)Nc1ccc(NC(=O)CSC2=NS(=O)(=O)c3ccccc3N2)cc1 2.64%
COc1ccccc1/C=C/C(=O)OCC(=O)NC1CCCCCC1 1.81%
CCCN(CCC)C(=S)Nc1cc(C(=O)OC)ccc1C(=O)OC -1.86%
Cc1ccc(NC(=O)C(C)Sc2nnc(C3CC3)n2C2CC2)cc1S(=O)(=O)N1CCOCC1 (centres undefined) 5.95%
CN(CC(=O)Nc1c(Cl)cccc1Cl)C(=O)c1ccncc1 -0.71%
CCOC(=O)C1CCN(c2c(Nc3cc(C)cc(C)c3)c(=O)c2=O)CC1 -4.56%
CCOC(=O)C1=C(CC)Nc2ccccc2N=C1N 3.99%
COCCN(Cc1ccccc1)C(=O)Cc1ccc(S(=O)(=O)N2CCOCC2)s1 -2.32%
COc1ccc(N2C(=O)c3ccccc3NC2c2ccc(OC)c(CN3CCOCC3)c2)cc1 (centres undefined) 0.23%
Cc1cccc(C(=O)Nc2ccc3c(c2)C(=O)N(CC(C)C)C3=O)c1 5.77%
COc1ccc(C2COC(=O)C2=N)c(NC(=O)c2ccccc2)c1 (centres undefined) -1.11%
O=C(O)c1ccc(S(=O)(=O)N2CCOCC2)o1 0.79%
COc1ccc(OC)c(NC(=O)c2cccc(S(=O)(=O)N3CCN(C(C)=O)CC3)c2)c1 -0.85%
O=C(CSc1nc(O)c(Cc2ccccc2)c(=O)[nH]1)Nc1nc2c(s1)CCCC2 -3.09%
Cc1ccccc1NC(=S)N(CCCN1CCOCC1)Cc1cccs1 -3.36%

inhibition, active:
COc1cc(NC(=O)CCS(=O)(=O)c2ccc3c(c2)oc(=O)n3C)cc(OC)c1 12.5%
COC(=O)C1=C(C)N(Cc2cccc(C(F)(F)F)c2)C(=NCc2ccccc2)NC1c1ccccc1C(F)(F)F (centres undefined) 18.8%
O=C(Nc1cccc(F)c1)NC1CCCCCCC1 12%
O=C(NCc1ccccc1)[C@@H]1CSC2c3ccccc3C(=O)N21 (some centres undefined) 18.5%
O=C(Nc1nc(-c2ccco2)c(-c2ccco2)s1)c1ccco1 51.5%
Cc1nnsc1C(=O)Nc1cccc(Cl)c1C 11.4%
CCCCCn1c(=O)[nH]c2cc(C(=O)NCCCN3CCCCC3C)ccc2c1=O (centres undefined) 11.5%
